Sampled rows, rich in hits. Any-hit rate of the full collection: about 19%.
HT1080 IDH1KD tx: toxicity to HT-1080 IDH1 knockdown cells (counter line); Potency, µM (top dose mostly 46.1 µM), for inactives: top-dose activity, negative = toxicity, hits mostly cytotoxic; HT-1080 IDH1 knockdown viability, ATP luminescence, 48 h; AID 686971; 2% of 360,000 active;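 further: 0% = DMSO wells and -100% = cell-free medium wells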
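Using the IDH1-knockdown HT-1080 line run in the same batch and compound series as the NT line, viability after 48 h at 37 °C was determined by CellTiter-Glo luminescence and expressed as % activity.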
HT1080-NT tox: kills 2HG-producing HT-1080-NT fibrosarcoma cells. HT-1080-NT fibrosarcoma viability, CellTiter-Glo ATP luminescence, 48 h. AID 686970. Potency, µM (top dose mostly 46.1 µM), without a hit: at the highest dose activity, negative = less viability, hits mostly cytotoxic. 1.6% of 360,000 active;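 further: NT is the 2HG producing partner of a matched IDH1 knockdown line; 0% = DMSO-treated cells and -100% = media-only wells without cells; nearly all actives have a fitted effect of over 55% in size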
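Viability by CellTiter-Glo luminescence after 48 h compound exposure at 37C of HT-1080-NT cells (750/well, RPMI, 5% FBS). % activity scaled between DMSO wells and medium-only wells, then curve-fitted and categorized by curve class.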
KB-3-1 tox: KB-3-1 parental cell cytotoxicity. KB-3-1 viability, CellTiter-Glo ATP luminescence, 72 h. Potency, µM (series often up to 46.1 µM), hits mostly cytotoxic. 1.4% of 400,000 active. AID 1347075; further: nearly all actives have a fitted effect of over 60% in size
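Multi-concentration cytotoxicity screen in KB-3-1 cells grown in DMEM lacking phenol red with 10% FBS. After 72 h at 37 °C with compound, ATP-dependent luminescence was recorded.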
DT40 TDP1 no CPT: qHTS for Inhibitors of human tyrosyl-DNA phosphodiesterase 1 (TDP1): qHTS in cells in absence of CPT; 15% of 420,000 active; Potency, µM (series often up to 46.2 µM), inactives show at the highest dose activity change, negative = growth inhibition, actives largely listed as inhibitors; DT40 Tdp1-/- hTDP1 cells, no CPT, ATP luminescence, 48 h; further: nearly all actives have a fitted effect of over 55% in size
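DT40 Tdp1-/-;hTDP1 cells, no CPT (DMSO vehicle only), 400 cells/well; compounds pin-transferred; ≥48 hr, 37 °C; CellTiter-Glo 30 min RT dark, luminescence read.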
KB-V1 MDR tox: kills drug-selected multidrug resistant KB-V1 cells; Potency, µM (titrated, usually from 46.1 µM), actives largely listed as cytotoxic; KB-V1 MDR cells viability, CellTiter-Glo, 72 h; 3.4% of 400,000 active; further: nearly all actives have a fitted effect of over 60% in size
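KB-V1 MDR subline cells in DMEM (phenol-red free, 10% FBS) exposed to compounds in qHTS concentration series for 72 h at 37 degrees C. Viability read by CellTiter-Glo luminescence; concentration-effect curves fitted after normalization and correction.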
TDP1 cell CPT: growth inhibition of DT40 Tdp1-/-;hTDP1 cells with camptothecin (screen for TDP1 inhibitors) | chicken DT40 Tdp1-/-;hTDP1 cells + 20 nM CPT, ATP luminescence, 48 h | Potency, µM (doses to about 46.2 µM), without a hit: top-dose activity change, negative = growth inhibition, most hits filed as inhibitors | 12% of 420,000 active | AID 686979; further: nearly all actives have a fitted effect of over 55% in size
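Cell growth measured by CellTiter-Glo luminescence after a minimum 48 h, 37 C compound exposure with 20 nM CPT in Tdp1-knockout DT40 cells stably expressing hTDP1, seeded 400/well; qHTS titration format.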
An asterisk follows results filed as active; i = inactive; ? = inconclusive; . = not tested or not shown; [ ] = dose if it differs, or a comment. The call rests on the fitted dose curve; in most records, active means well fitted curve in the direction sought with a large enough effect; inconclusive means small, poorly fitted or top-dose-only effect, or another doubt; inactive means no such curve, though single readings can be large; an effect the other way counts as inactive or inconclusive. Unless noted, on the % scale 0 is the no-effect control and ±100 the full control effect; potency means the concentration at half of the fitted maximal effect.

SMILES	HT1080 IDH1KD tx	HT1080-NT tox	KB-3-1 tox	DT40 TDP1 no CPT	KB-V1 MDR tox	TDP1 cell CPT
CCCCCCn1cc(C(=O)OCC)c(=O)c2cc(F)c(F)cc21	-16%	-14%	i	23µM*	i	?
COc1ccccc1-c1nc2c(c(SCC(=O)N3CCCCC3)n1)Cc1c(CO)cnc(C)c1O2	-8%	-18%	i	6.5µM*	i	9.2µM*
COc1cccc(CNC(=O)CCCSc2ccccc2)c1	5%	6%	i	-3%	i	1%
CCC(C)[C@H](NC(=O)N1CC(=O)Nc2ccccc21)C(=O)N1CCC(C(=O)O)CC1 (stereo not given in full)	1%	1%	i	-4%	i	-10%
Cc1cc2nc3ccc(N(C)C)cc3nc2cc1N	-13%	-7%	?	15µM*	i	?
Cc1ccc(C(=O)NCC(=O)N2CCCN(C)CC2)cc1C	-3%	2%	i	-12%	i	-13%
CCc1ccc(C2=C(C)C(N3CCC(C(=O)NCCc4ccco4)CC3)=NS2(=O)=O)cc1	.	.	.	18µM*	.	?
CCN1CCCC1CN(Cc1cc2ccc(C)cc2[nH]c1=O)C(=S)Nc1ccccc1OC (stereo not given)	?	?	?	21µM*	i	?
CN(C)c1ccc(C=O)c(O)c1	.	.	i	-3%	i	0%
Cc1nc2ccccc2c2oc(C(=O)N3CCN(C4CCCCC4)CC3)cc12	-4%	-7%	i	12µM*	i	21µM*
O=C(O)c1cccc2cccc(-c3c4ccc(=O)c(O)c-4oc4c(O)c(O)ccc34)c12	-2%	0%	i	7.3µM*	i	10µM*
COc1cccc(-c2sc3ccccc3c2-c2ccc(OCCN3CCCC3)cc2)c1	?	?	?	8.2µM*	?	9.2µM*
CCCCc1c(O)nc(SCC(=O)NC(C)(C)C)n(-c2ccccc2C)c1=O	-2%	-1%	i	13%	i	-14%
Cc1cccc(NC(=O)CN2CCN(CC(=O)Nc3ccc(-c4ccccc4)cc3)CC2)c1C	-24%	-1%	i	?	i	?
CNc1ncnc2ccc(-c3ccc4c(c3)OCO4)cc12	.	.	.	18µM*	.	23µM*
COc1ccc(-n2nc(C(=O)NCC(=O)N(C)Cc3ccccc3)c3ccccc3c2=O)c(OC)c1	1%	-5%	i	?	i	-6%
COC(=O)c1ccc(N2CC3CNC(=O)C2(C(=O)OC)N3C)cc1 (stereo not given)	5%	?	?	-2%	?	15%
CC1(C)Cc2c(C#N)c(NCCO)nc(-c3ccco3)c2CO1	1%	8%	i	?	?	-22%
COc1ccc(C(=O)N2CCC3(CC2)CN(C(=O)NC(C)C)C3)cc1	.	.	.	1%	.	10%
O=C(CSc1nccn1C1CCCC1)Nc1ccccc1	.	.	.	-10%	.	-1%
CCn1c(-c2ccccc2F)nc2cc(NC(C)=O)cc(C(=O)NC(c3ccccn3)C(F)(F)F)c21 (stereo not given)	.	.	.	?	.	-4%[9.04 µM]
CCOc1ccc(NC(=O)CSc2ccc3nnc(-c4cccnc4)n3n2)cc1	7%	29%	i	?	i	-12%
Cc1ccccc1NC(=O)N1CCC(CN2CCCC2)CC1	.	.	.	1%	.	10%
O=C(NCC(F)(F)F)c1cc2c(c(-c3cccc(-c4ccccc4F)c3)n1)[C@H](CCO)N(C(=O)CC1CC1)C2	?	?	?	21µM*	16µM*	16µM*
COc1cccc(CN(C)C(=O)c2ccccc2Sc2ccccc2C#N)c1OC	-1%	-20%	i	?	i	?
SMILES	HT1080 IDH1KD tx	HT1080-NT tox	KB-3-1 tox	DT40 TDP1 no CPT	KB-V1 MDR tox	TDP1 cell CPT
CC1CSc2n(-c3cccc(C(F)(F)F)c3)cc(-c3ccccc3)[n+]21 (stereo not given)	-1%	-1%	?	16µM*	i	?
CC(C)c1ccc(CN2CCC(n3nccc3NC(=O)C3CCCC3)CC2)cc1	-20%	-28%	i	?	5.2µM*	?
Cc1ccc(OCC(=O)Nc2ccc3nc(SCC(=O)N4CCCC4)sc3c2)cc1C	.	.	.	23µM*	.	-95%
CC(=O)N1C(=O)c2cccc3cccc(c23)C(=O)N1C(C)=O	-3%	-3%	i	-33%	i	-5%
COCCCNC(=O)COc1cc2c(c3oc(=O)c(C)c(C)c13)CCC(C)(C)O2	-7%	-8%	i	2.1µM*	i	?
O=[N+]([O-])c1ccc(S(=O)(=O)N2CCN(C3CCN(Cc4ccccc4)CC3)CC2)cc1	3%	4%	i	?	?	-30%
Cc1ccc(S(=O)(=O)NC2CCSC2=O)cc1C (stereo not given)	14%	0%	i	0%	i	3%
Nc1c(C(=O)Nc2ccc(S(=O)(=O)N3CCCC3)cc2)sc2nc3cc4c(cc3cc12)CCC4	?	?	?	6.5µM*	?	6.5µM*
CCN1CCN(Cc2ccc(NC(=O)c3ccc(C)c(NC(=O)c4nccnc4N)c3)cc2C(F)(F)F)CC1	?	?	i	21µM*	i	?
CCN(CC)S(=O)(=O)c1ccc(N2CCOCC2)c(NC(=O)c2cc(=O)[nH]c3ccccc23)c1	13%	5%	i	-4%	i	-11%
CCOCCn1c(=O)c2c(nc3n2CCN3c2ccc(C)c(C)c2)n(C)c1=O	.	.	i	-5%	i	4%
CCc1ccc(S(=O)(=O)Nc2cccc(-c3ccc4nnc(C)n4n3)c2)s1	-14%	-22%	?	16µM*	i	23µM*
O=C(C1CC=CCC1)N1CCC(CO)(Cc2ccc(Cl)cc2)CC1 (stereo not given)	2%	-20%	?	?	12µM*	?
COc1ccc(OC)c(CCNC(=O)c2ccc3[nH]c(C)c(C)c3c2)c1	.	.	i	21µM*	i	?
COC(=O)C1=C(C)N(c2ccc(C)c(C)c2)/C(=C/c2cccs2)C1=O	-3%	1%	?	16µM*	i	16µM*
CCOC(=O)c1nnn(CC(=O)NC(=O)Nc2ccccc2)c1C(=O)OCC	-1%	7%	i	2%	i	4%
c1ccc(-c2cc3nc(NCC4CC4)nc(NCC4CCCCC4)c3s2)cc1	4.6µM*	3.3µM*	?	2.9µM*	?	4.6µM*

Screens: PubChem, National Center for Advancing Translational Sciences (NCATS)
